Compounds with a hit are over-represented: about 27% of the library has one in this group of screens.
CYP2C9 activ = CYP2C9 (human) activation; P11712; 96,000 tested, 1.4% active; activation factor at 5 µM; recombinant CYP2C9, luciferin-H conversion, luminescence; stronger effect = higher value; factor 1 = untreated enzyme, 0 = blocked;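 active means activation factor of 2 or more for CYP2C9 at a 5 µM dose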;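 further: 0 = sulfaphenazole-blocked wells and 1 = vehicle-only wells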
CYP2C19 activ = increases human CYP2C19 enzyme activity | recombinant CYP2C19, luciferin-H EGE luminescence; stronger effect = higher value; 0 = fully inhibited enzyme, 1 = untreated enzyme | activation factor at 5 µM | 96,000 tested, under 10 active | AID 1025;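 active means activation factor of at least 2 at 5 µM in the primary screen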;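 further: 0 = wells with 2.5 mM tranylcypromine and 1 = vehicle-only wells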
Target sequence (P33261 whole entry, looked up): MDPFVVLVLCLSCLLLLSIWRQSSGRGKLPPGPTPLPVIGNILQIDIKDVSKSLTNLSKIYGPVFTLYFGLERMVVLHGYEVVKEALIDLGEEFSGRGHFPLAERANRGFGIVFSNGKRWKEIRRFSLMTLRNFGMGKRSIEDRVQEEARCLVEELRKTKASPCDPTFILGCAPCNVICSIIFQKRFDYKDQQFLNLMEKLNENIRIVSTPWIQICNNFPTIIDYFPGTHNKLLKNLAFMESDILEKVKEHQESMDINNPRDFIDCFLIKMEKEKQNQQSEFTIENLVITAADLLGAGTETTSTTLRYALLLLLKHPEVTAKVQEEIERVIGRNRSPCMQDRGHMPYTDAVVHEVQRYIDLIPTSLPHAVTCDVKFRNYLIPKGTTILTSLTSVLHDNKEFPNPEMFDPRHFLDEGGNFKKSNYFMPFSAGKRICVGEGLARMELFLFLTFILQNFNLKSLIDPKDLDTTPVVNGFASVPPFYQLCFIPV
EphB4 antag = EphB4-ephrin-B2 interaction antagonism; P54760; EphB4 LBD / TNYL-RAW-Alexa532 peptide, fluorescence polarization; inhibition, % at 7 µM; 97,000 tested, 0.15% active; AID 720;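 active means inhibition above the screen-wide mean inhibition plus 3 SD, cut at about 15% in these data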;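 further: 0% = DMSO wells and 100% = excess unlabeled TNYL-RAW peptide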
CYP2C9 inhib = inhibitors of human CYP2C9; inhibition, % at 5 µM; CYP2C9 Supersomes, luciferin-H conversion, luminescence; AID 777; 96,000 tested, 20% active;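 active means blocking of liver enzyme CYP2C9 beyond about 50% at 5 µM, limit read from the data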
CYP2C19 inhib = inhibitors of human CYP2C19. AID 778. 96,000 tested, 21% active. CYP2C19 Supersomes, luciferin-H EGE luminescence, 30 min. P33261. inhibition, % at 5 µM;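 active means CYP2C19 inhibition above a set limit at 5 µM in the primary screen, cut at about 50% in these data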;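 further: plate controls were negative control wells for no effect and 2.5 mM tranylcypromine positive control for full effect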
Starred values were filed as active, the others as inactive.

Screening CCCCOc1ccc(CSc2n[nH]c(C)n2)cc1 returned CYP2C9 activ 0.7, CYP2C19 activ 0.6, EphB4 antag 2, CYP2C9 inhib 28 and CYP2C19 inhib 38.
`CCN(CC)S(=O)(=O)c1ccc(-c2nnc(SCC(=O)Nc3ccc4c(c3)OCO4)o2)cc1` gave CYP2C9 activ 0.3, CYP2C19 activ 0.7, EphB4 antag 5, CYP2C9 inhib 72* and CYP2C19 inhib 28.
Screening O=C(Nc1cccc(F)c1)N(Cc1ccc(Cl)cc1)CC(O)C(F)(F)F (stereo unspecified) returned CYP2C9 activ 0.5, CYP2C19 activ 0.5, EphB4 antag 4, CYP2C9 inhib 50 and CYP2C19 inhib 47.
`Cc1ccc(C)c(C(=O)CSc2n[nH]c(C)n2)c1` gave CYP2C9 activ 0.9, CYP2C19 activ 0.4, EphB4 antag -3, CYP2C9 inhib 14 and CYP2C19 inhib 57*.
Screening COc1ccc(-n2c(SC(CN3CCCCC3)CN3CCCC3=O)nc3ccccc3c2=O)cc1 (stereo unspecified) returned CYP2C9 activ 0.3, CYP2C19 activ 0.4, EphB4 antag 0, CYP2C9 inhib 65* and CYP2C19 inhib 61*.
Screening CCOc1ccccc1N1CCN(C(=O)Nc2cccc(Cl)c2)CC1 returned CYP2C9 activ 1.3, CYP2C19 activ 0.6, EphB4 antag -4, CYP2C9 inhib -27 and CYP2C19 inhib 45.
For COCCn1c(SCC(=O)NCc2ccco2)nnc1-c1c[nH]c2ccccc12 the results were CYP2C9 activ 0.7, CYP2C19 activ 0.8, EphB4 antag -4, CYP2C9 inhib 31 and CYP2C19 inhib 24.
CCOC(=O)c1sc2nc(C(C)C)c3c(c2c1N)CC(C)(C)OC3 was read as CYP2C9 activ 0.3, CYP2C19 activ 0.9, EphB4 antag 2, CYP2C9 inhib 69* and CYP2C19 inhib 5.
`Cc1cc(C)n(CC(O)Cn2c3ccc(Br)cc3c3cc(Br)ccc32)c(=O)n1` (stereo unspecified) gave CYP2C9 activ 0.3, CYP2C19 activ 0.7, EphB4 antag 4, CYP2C9 inhib 69* and CYP2C19 inhib 31.
`Cn1c(SCc2cccc3ccccc23)nnc1-c1ccco1` gave CYP2C9 activ 1.4, CYP2C19 activ 0.2, EphB4 antag 7, CYP2C9 inhib -40 and CYP2C19 inhib 83*.
`CC(C)C(c1nnnn1Cc1ccco1)N1CCN(c2cccc(Cl)c2)CC1` (stereo unspecified) gave CYP2C9 activ 0.3, CYP2C19 activ 0.2, EphB4 antag -5, CYP2C9 inhib 70* and CYP2C19 inhib 81*.
Cc1cc2ncn(-c3ncnc4sc(C)c(C)c34)c2cc1C was read as CYP2C9 activ 0.2, CYP2C19 activ 0.1, EphB4 antag -2, CYP2C9 inhib 83* and CYP2C19 inhib 91*.
`COc1ccccc1C(O)Cc1nc2ccccc2n1C` (stereo unspecified) gave CYP2C9 activ 0.9, CYP2C19 activ 0.1, EphB4 antag -8, CYP2C9 inhib 8 and CYP2C19 inhib 95*.
C#CCN1C(=O)C(O)(CC(=O)c2ccc3c(c2)OCCO3)c2ccccc21 (stereo unspecified) was read as CYP2C9 activ 0.8, CYP2C19 activ 0.2, EphB4 antag -4, CYP2C9 inhib 19 and CYP2C19 inhib 77*.
Cc1cc(C)n(-c2ccc(Cl)c(C(=O)OCC(N)=O)n2)n1 was read as CYP2C9 activ 1, CYP2C19 activ 1.2, EphB4 antag 2, CYP2C9 inhib 1 and CYP2C19 inhib -15.
Screening Cc1ccc(S(=O)(=O)N/N=C/c2ccc(C(=O)O)cc2)cc1 returned CYP2C9 activ 1.1, CYP2C19 activ 1.1, EphB4 antag 4, CYP2C9 inhib -12 and CYP2C19 inhib -11.
Cc1[nH]n(C(C)(C)C)c(=O)c1Sc1ccccc1 was read as CYP2C9 activ 0.8, CYP2C19 activ 0.8, EphB4 antag 5, CYP2C9 inhib 22 and CYP2C19 inhib 18.
`COc1cccc(OCCc2c(C)n[nH]c2C)c1` gave CYP2C9 activ 1, CYP2C19 activ 0.8, EphB4 antag 2, CYP2C9 inhib -3 and CYP2C19 inhib 19.
For CCOC(=O)c1sc(NC(=O)c2cccnc2)c(C#N)c1C the results were CYP2C9 activ 0.1, CYP2C19 activ 1, EphB4 antag 2, CYP2C9 inhib 94* and CYP2C19 inhib -4.
For O=c1c2ccccc2nc2c3ccccc3ncn12 the results were CYP2C9 activ 0.8, CYP2C19 activ 1, EphB4 antag -4, CYP2C9 inhib 21 and CYP2C19 inhib -1.
O=C(O)C1CCCN1S(=O)(=O)c1ccccc1 (stereo unspecified) was read as EphB4 antag 3.
CCOC(=O)N1CCC(NC(=O)Cc2ccc(-n3c(=O)[nH]c4ccccc4c3=O)cc2)CC1 was read as EphB4 antag -8.
`Cc1cccc(-n2ncc3c(NCc4ccccn4)ncnc32)c1` gave CYP2C9 activ 0.7, CYP2C19 activ 0.8, EphB4 antag -7, CYP2C9 inhib 32 and CYP2C19 inhib 22.
`COc1ccc(N2CCN(Cc3cc(=O)oc4cc(C)c(Cl)c(C)c34)CC2)cc1` gave CYP2C9 activ 0.8, CYP2C19 activ 0.9, EphB4 antag 3, CYP2C9 inhib 17 and CYP2C19 inhib 9.
Screening COc1cc(C(=O)Nc2ccncc2)cc(OC)c1OC returned CYP2C9 activ 0.1, CYP2C19 activ 0, EphB4 antag -3, CYP2C9 inhib 86* and CYP2C19 inhib 98*.
For CCOC(=O)c1c(-c2ccc(C)c(C)c2)csc1NC(=O)C1CC=CCC1C(=O)O (stereo unspecified) the results were CYP2C9 activ 0.2, CYP2C19 activ 0.9, EphB4 antag -1, CYP2C9 inhib 76* and CYP2C19 inhib 10.
Cc1cc(=O)oc2n[nH]c(-c3ccccc3)c12 was read as CYP2C9 activ 1, CYP2C19 activ 1, EphB4 antag 4, CYP2C9 inhib 4 and CYP2C19 inhib 4.
`CCn1cc([N+](=O)[O-])c(C(=O)Nc2ccc(Br)cn2)n1` gave CYP2C9 activ 0.7, CYP2C19 activ 0.2, EphB4 antag -7, CYP2C9 inhib 28 and CYP2C19 inhib 82*.
CCCn1c(SCC(=O)N2CCCCC2)nnc1-c1ccco1 was read as CYP2C9 activ 1, CYP2C19 activ 0.7, EphB4 antag -4, CYP2C9 inhib -2 and CYP2C19 inhib 34.
`COc1ccc(C(=O)COC(=O)CCN2C(=O)C3C4CC(C(Br)C4Br)C3C2=O)cc1` (stereo unspecified) gave CYP2C9 activ 0.9, CYP2C19 activ 1.1, EphB4 antag 5, CYP2C9 inhib 11 and CYP2C19 inhib -8.
Screening COc1ccc(NCc2nnc(SCC(=O)Nc3ccccc3OC)o2)cc1 returned CYP2C9 activ 1.1, CYP2C19 activ 0.8, EphB4 antag 7, CYP2C9 inhib -10 and CYP2C19 inhib 21.
Screening CCC(C)(C)n1nnnc1C(c1ccccc1F)N1CCC(C(N)=O)CC1 (stereo unspecified) returned CYP2C9 activ 0.9, CYP2C19 activ 1, EphB4 antag -4, CYP2C9 inhib 6 and CYP2C19 inhib 0.

Screening data deposited in PubChem by several laboratories.
